Here are results for 22 compounds from PubChem BioAssay (NCATS).

Several values for one entry are separate records, joined by “and”; a condition that tells them apart may be missing. Identical values can stand only once. Inconclusive results are not listed. Activity calls are given as the source filed them.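 How the source made its calls: active means dose-dependent loss of cell ATP signal giving a full or clear fitted curve, ranked by lower potency value; inconclusive means weak partial curve or response only at the top dose; inactive means no loss of viability signal.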 Some results are limits rather than exact numbers.
Potency means the concentration at half of the fitted maximal effect.

A short description of this test: Cell Viability - Jurkat (AID 426).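 Further: cells exposed to compound for 40 hours at 37 °C before ATP read.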 The conditions noted are these: qHTS. The source says:
NIH Chemical Genomics Center [NCGC]
NIH Molecular Libraries Screening Centers Network [MLSCN]
National Institutes of Environmental Health Sciences [NIEHS]
National Toxicology Program [NTP]
We have developed a 1536-well cell-based assay for quantitative high throughput screening (qHTS) against a number of cell lines to determine in vitro cytotoxicity of small molecules. This particular assay uses the Jurkat cell line (Clone E6-1) which is derived from the human T cell leukemia.
NCGC Assay Protocol Summary:
The CellTiter-Glo luminescent cell viability assay (Promega) is a homogeneous method to measure the number of viable cells in culture. The end point readout of this assay is based on quantitation of intracellular ATP, an indicator of metabolic activity, using the luciferase reaction. Luciferase catalyzes the oxidation of beetle Luciferin to oxyluciferin and light in the presence of ATP. The luminescent signal is proportional to amount of ATP present.
Using the CellTiter-Glo luminescent cell viability assay, the amount of cellular ATP was measured in the Jurkat cell line with complete culture medium following compound treatment for 40 hours. The assay was performed in opaque white Kalypsys 1536-well plates. In the screen, tamoxifen and doxorubicin were used as positive controls. Library compounds were measured for their ability to cause acute toxicity in the cell line, as reflected by a decrease in intracellular ATP levels, in a concentration-dependent manner. […] AC50 values were determined from concentration-response data modeled with the standard Hill equation.
qHTS protocol for CellTiter Glo Jurkat cellular assay
[Step] [Parameter] [Value] [Description]
1. Reagent; 5 uL; 5000 Jurkat cells/well
3. Controls; 23 nL; Tamoxifen 0.34 uM to 100 uM & Doxorubicin 0.02 nM to 100 uM
4. Time; 40 hr; 37 °C incubation
5. Reagent; 5 uL; CellTiter Glo reagent
6. Time; 20 min; Room Temperature
7. Detection; Luminescence; Viewlux plate reader
Keywords: cell viability, cytotoxicity, Jurkat cell line, luminescence, NTPHTS, NTPHTS_NCGC, NIEHS, EPA, DSSTox, MLSMR, MLSCN, NIH Roadmap, qHTS, NCGC
(qHTS replaces the single test concentration by a dilution series.)
As to `FC(F)(F)c1ccc(Cl)cc1`, the Potency is > 92 µM (inactive).

Take `Oc1c(Br)c(Br)c(Br)c(Br)c1Br`: the Potency was 39.1 µM (active).

On to `Nc1ccccc1C(=O)OCCc1ccccc1`, for which the Potency was > 92 µM (inactive).

`C[C@@H]1CC[C@@]2(OC1)O[C@H]1[C@@H](O)[C@H]3[C@@H]4CC[C@H]5C[C@@H](O[C@@H]6O[C@H](CO)[C@H](O[C@@H]7O[C@H](CO)[C@@H](O)[C@H](O[C@@H]8OC[C@@H](O)[C@H](O)[C@H]8O)[C@H]7O[C@@H]7O[C@H](CO)[C@@H](O)[C@H](O[C@@H]8O[C@H](CO)[C@@H](O)[C@H](O)[C@H]8O)[C@H]7O)[C@H](O)[C@H]6O)[C@H](O)C[C@]5(C)[C@H]4CC[C@]3(C)[C@H]1[C@@H]2C`: the Potency is 0.573 µM (active).

In the case of `C#CCO`, the Potency is > 92 µM (inactive).

Regarding `c1ccc2cc3c(cc2c1)-c1cccc2cccc-3c12`, the Potency was > 92 µM (inactive).

On to `[CH3][Hg][Cl]`, for which the Potency was 1.49 µM (active).

On to `N#CC(Cl)Cl`, for which the Potency is 6.52 µM (active).

As to `O=[N+]([O-])C(Br)Br`, the Potency is 24.4 µM (active).

For the compound `CN(C)c1ccc(N=O)cc1`, the Potency is 2.5 µM (active).

On to `N#CSCSC#N`, for which the Potency is 3.31 µM (active).

Regarding `ClC1=C(Cl)C2(Cl)C3C(Cl)C(Cl)CC3C1(Cl)C2(Cl)Cl` (configuration not stated), the Potency was 60.7 µM (active).

For `Cc1ccc(O)cc1C`, the Potency was > 92 µM (inactive).

In the case of `O=C(CCl)c1ccccc1`, the Potency was 9.5 µM (active).

With `O=C(O)C1C(C(=O)O)C2(Cl)C(Cl)=C(Cl)C1(Cl)C2(Cl)Cl` (configuration not stated), the Potency was > 92 µM (inactive).

With `CCCCCCCCn1sccc1=O`, the Potency was 7.52 µM (active).

With `CC(C)CC(C)Nc1ccc(Nc2ccccc2)cc1` (configuration not stated), the Potency was 64.1 µM (active).

Regarding `COP(=O)(OC)O/C(=C\Cl)c1cc(Cl)c(Cl)cc1Cl`, the Potency was 32.2 µM (active).

Consider `O=[N+]([O-])c1cc(C(F)(F)F)cc([N+](=O)[O-])c1Cl`, for which the Potency is 32.8 µM (active).

On to `Cc1ccc2ccccc2c1C`, for which the Potency is > 92 µM (inactive).

Consider `O=C1C2(Cl)C3(Cl)C4(Cl)C(Cl)(Cl)C5(Cl)C3(Cl)C1(Cl)C5(Cl)C24Cl` (configuration not stated), for which the Potency is 32.8 µM (active) and 53.4 µM (active).

With `O=[N+]([O-])c1ccccc1Cl`, the Potency was > 92 µM (inactive).
